# Results: PubChem BioAssay (Tox21)
# Where “and” joins values, the source holds several entries; their conditions need not be identical. Identical values can stand only once. Records with an inconclusive call do not appear. Where a call stands in place of a potency, no number is given. A structure can be active in one record and inactive in another. Calls of active or inactive are those of the source. Unless noted, calls follow the shape of the dose curve; as a rule, active = well fitted curve in the direction sought with a large enough effect in the repeat runs; inconclusive = weak or mixed curves; inactive = no such curve, though single readings can be large; an effect the other way counts as inactive or inconclusive.
# Tests used:
# [1] = qHTS assay to test for compound auto fluorescence at 535 nm (green) in HEK293 cells (AID 720680)
# [2] = qHTS assay to test for compound auto fluorescence at 535 nm (green) in HEK293 cell free culture (AID 720682)
# Outline: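 Compounds were pin-transferred into cell-free DMEM with 10% FBS, and green fluorescence was read at excitation 485 nm and emission 535 nm. Intensities were expressed as fluorescein-equivalent values.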
# [3] = qHTS assay to test for compound auto fluorescence at 590 nm (red) in HEK293 cell free culture (AID 720683)
# Outline: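 Red-channel autofluorescence of compounds in culture medium (DMEM, 10% FBS), no cells, measured at 540/590 nm. Rose Bengal sodium is the reference fluorophore for equivalence.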
# [4] = qHTS assay to test for compound auto fluorescence at 590 nm (red) in HepG2 cell free culture (AID 720684)
# Outline: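 No cells present: MEM + 10% FBS only. Compound pinned in, red label read (540/590 nm). Activity = fluorescence equivalent to Rose Bengal sodium.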
# [5] = qHTS assay to test for compound auto fluorescence at 460 nm (blue) in HepG2 cell free culture (AID 720685)
# Outline: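 Cell-free plates of MEM plus 10% FBS received 23 nL compound or DMSO vehicle; blue-channel (405/460 nm) intensity scored against triamterene as reference fluorophore.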
# [6] = qHTS assay to test for compound auto fluorescence at 535 nm (green) in HepG2 cell free culture (AID 720686); also: potency is read from the fitted curve at half-maximal effect
# [7] = qHTS assay to test for compound auto fluorescence at 460 nm (blue) in HepG2 cells (AID 720687); also: potency is read from the fitted curve at half-maximal effect
# Outline: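 Blue-channel autofluorescence (Ex/Em 405/460 nm, triamterene-equivalent) was measured after 1 hr compound exposure at 37 C, 5% CO2. Cells were HepG2, plated overnight at 37 C in MEM plus 10% FBS.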
# [8] = qHTS assay for identifying genotoxic compounds that show differential cytotoxicity against isogenic chicken DT40 cell lines with known DNA damage response pathways - wild type cell line (AID 743012); also: nearly all actives have a fitted effect of over 60% in size; also: potency is read from the fitted curve at half-maximal effect
# Outline: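 300 wt DT40 cells/well; cpd (DMSO) pintool-transferred after ~0.5 h at 37 C/5% CO2; 40 h incubation; CellTiter-Glo added, 30 min RT; luminescence read.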
# [9] = qHTS assay for identifying genotoxic compounds that show differential cytotoxicity against isogenic chicken DT40 cell lines with known DNA damage response pathways - Rad54/Ku70 mutant cell line (AID 743015); also: nearly all actives have a fitted effect of over 60% in size; also: potency is read from the fitted curve at half-maximal effect
# [10] = qHTS assay to identify small molecule antagonists of the androgen receptor (AR) signaling pathway - cell viability counter screen (AID 743033; also: nearly all actives have a fitted effect of over 45% in size; also: potency is read from the fitted curve at half-maximal effect)
# [11] = target: Androgen receptor (Homo sapiens) (UniProt P10275); assay: qHTS assay to identify small molecule agonists of the androgen receptor (AR) signaling pathway using the MDA cell line (AID 743040; also: nearly all actives have a fitted effect of over 20% in size; also: potency is read from the fitted curve at half-maximal effect)
# Chain of Androgen receptor (Homo sapiens) (P10275 whole entry, looked up): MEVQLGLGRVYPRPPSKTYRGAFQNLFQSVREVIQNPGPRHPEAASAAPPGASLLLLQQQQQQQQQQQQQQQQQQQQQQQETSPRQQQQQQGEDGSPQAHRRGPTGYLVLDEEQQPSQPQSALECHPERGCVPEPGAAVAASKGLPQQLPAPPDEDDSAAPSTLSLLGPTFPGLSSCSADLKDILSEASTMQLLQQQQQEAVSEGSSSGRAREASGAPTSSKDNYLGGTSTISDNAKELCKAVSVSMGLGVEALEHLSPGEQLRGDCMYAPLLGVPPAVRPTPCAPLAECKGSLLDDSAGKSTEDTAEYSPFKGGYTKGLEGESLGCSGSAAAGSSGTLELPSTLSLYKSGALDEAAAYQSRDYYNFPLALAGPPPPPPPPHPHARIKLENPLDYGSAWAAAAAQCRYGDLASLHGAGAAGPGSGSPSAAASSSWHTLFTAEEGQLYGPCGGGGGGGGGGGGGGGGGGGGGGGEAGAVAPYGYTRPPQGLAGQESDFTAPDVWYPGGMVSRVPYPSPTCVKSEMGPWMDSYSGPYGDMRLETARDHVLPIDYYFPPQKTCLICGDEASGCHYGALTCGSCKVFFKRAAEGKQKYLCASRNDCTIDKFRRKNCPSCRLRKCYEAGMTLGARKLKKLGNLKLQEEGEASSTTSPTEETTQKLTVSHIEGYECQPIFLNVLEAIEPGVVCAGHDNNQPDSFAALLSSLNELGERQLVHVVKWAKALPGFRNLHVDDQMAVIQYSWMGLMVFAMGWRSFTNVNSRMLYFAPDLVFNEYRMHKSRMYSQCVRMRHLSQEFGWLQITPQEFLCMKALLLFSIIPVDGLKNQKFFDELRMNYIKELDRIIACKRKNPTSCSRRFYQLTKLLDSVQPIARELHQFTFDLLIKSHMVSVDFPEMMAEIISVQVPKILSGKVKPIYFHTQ
# Outline: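 Stable MMTV-luciferase reporter in MDA-kb2 cells; note the promoter carries GR as well as AR response elements. 16 h compound treatment, 37C, 0% CO2; ONE-Glo luminescence endpoint.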
# [12] = qHTS assay to identify small molecule antagonists of the androgen receptor (AR) signaling pathway using the MDA cell line - cell viability counter screen (AID 743041; also: nearly all actives have a fitted effect of over 45% in size; also: potency is read from the fitted curve at half-maximal effect)
# Outline: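 Using the breast carcinoma line MDA-kb2 AR-luc, test chemicals were co-incubated with R1881 for 16 h; CellTiter-Fluor reagent, added at 15.5 h, provided a fluorescence measure of live cells.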
# [13] = target: Androgen receptor (Homo sapiens) (UniProt P10275); assay: qHTS assay to identify small molecule antagonists of the androgen receptor (AR) signaling pathway using the MDA cell line (AID 743042; also: potency is read from the fitted curve at half-maximal effect; nearly all actives have a fitted effect of over 55% in size)
# Outline: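 Antagonist mode: compounds plus R1881 agonist added to MDA-kb2 AR-luc cells, incubated 16 h at 37C. Luciferase reporter luminescence quantified, with multiplexed CellTiter-Fluor readout for cell viability.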
# [14] = qHTS assay to identify small molecule antagonists of the glucocorticoid receptor (GR) signaling pathway - cell viability counter screen (AID 720693); also: nearly all actives have a fitted effect of over 55% in size; also: potency is read from the fitted curve at half-maximal effect
# [15] = qHTS assay for identifying genotoxic compounds that show differential cytotoxicity against isogenic chicken DT40 cell lines with known DNA damage response pathways - Rev3 mutant cell line (AID 743014); also: nearly all actives have a fitted effect of over 55% in size; also: potency is read from the fitted curve at half-maximal effect
# [16] = qHTS assay to test for compound auto fluorescence at 460 nm (blue) in HEK293 cell free culture (AID 720681)
# Outline: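 Blue fluorescence (Ex 405/Em 460 nm, triamterene-equivalent) was read immediately after pin transfer of compound or DMSO into medium (DMEM, 10% FBS) without cells.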
# [17] = target: Androgen receptor (Homo sapiens) (UniProt P10275); assay: qHTS assay to identify small molecule antagonists of the androgen receptor (AR) signaling pathway (AID 743035; active = well fitted inhibition curve with a large enough effect in the signal ratio in the repeat runs, not every such curve was filed as active; the % refers to the signal ratio; also: potency is read from the fitted curve at half-maximal effect)
# Outline: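 In this cell-based reporter screen, compounds were tested in concentration series against R1881-activated HEK293 cells expressing beta-lactamase under UAS control; after 16 h at 37C, FRET substrate was added and fluorescence read 2 h later.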
# [18] = target: Glucocorticoid receptor (Homo sapiens) (UniProt P04150); assay: qHTS assay to identify small molecule agonists of the glucocorticoid receptor (GR) signaling pathway (AID 720691; active = well fitted activation curve with a large enough effect in the signal ratio in the repeat runs, not every such curve was filed as active; the % refers to the signal ratio; also: potency is read from the fitted curve at half-maximal effect); conditions: GR-bla HeLa, beta-lactamase reporter ratio, 18 h; activation: at 62.4 µM (top of the series)
# Chain of Glucocorticoid receptor (Homo sapiens) (P04150 whole entry, looked up): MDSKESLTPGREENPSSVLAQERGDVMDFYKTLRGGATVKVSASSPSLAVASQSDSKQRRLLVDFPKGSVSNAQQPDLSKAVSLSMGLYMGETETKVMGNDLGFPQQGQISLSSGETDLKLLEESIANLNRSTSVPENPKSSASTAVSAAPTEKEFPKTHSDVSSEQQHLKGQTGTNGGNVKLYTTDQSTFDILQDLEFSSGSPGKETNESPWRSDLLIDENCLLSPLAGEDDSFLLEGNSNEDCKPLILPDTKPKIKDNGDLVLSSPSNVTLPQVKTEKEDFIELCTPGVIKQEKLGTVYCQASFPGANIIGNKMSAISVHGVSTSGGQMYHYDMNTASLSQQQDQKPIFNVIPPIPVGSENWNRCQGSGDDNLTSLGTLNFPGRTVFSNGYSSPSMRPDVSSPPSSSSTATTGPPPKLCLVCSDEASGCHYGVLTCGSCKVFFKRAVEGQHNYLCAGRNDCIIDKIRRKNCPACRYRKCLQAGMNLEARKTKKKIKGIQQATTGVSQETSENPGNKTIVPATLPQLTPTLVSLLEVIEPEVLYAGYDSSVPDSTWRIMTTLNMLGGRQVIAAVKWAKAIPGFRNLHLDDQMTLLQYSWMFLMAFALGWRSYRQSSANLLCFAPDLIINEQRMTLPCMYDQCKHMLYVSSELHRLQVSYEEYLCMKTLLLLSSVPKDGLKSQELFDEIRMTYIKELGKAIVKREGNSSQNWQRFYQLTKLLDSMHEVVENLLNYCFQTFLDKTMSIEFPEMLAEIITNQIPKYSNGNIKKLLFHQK
# Outline: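 A HeLa cervical cancer line expressing GR and a glucocorticoid response element-driven beta-lactamase gene is treated with compounds for 18 h; LiveBLAzer B/G FRET substrate is then applied and fluorescence read.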
# Tags tell the direction and shape of the fitted curve or compound fluorescence and quenching.
smiles,measurement,setting,value
CN(C)C(=O)C1(N2CCCCC2)CCN(CC[C@@]2(c3ccc(Cl)c(Cl)c3)CN(C(=O)c3ccccc3)CCO2)CC1,outcome,[1],inactive
same,outcome,[2],inactive
same,Potency,[3],inactive
same,Potency,[4],inactive
same,Potency,[5],inactive
same,Potency,[6],inactive
same,Potency,[7],inactive
same,Potency,[8],7.19 µM (active)
same,Potency,[9],5.71 µM (active)
same,Potency,[10],16.2 µM (active)
same,Potency,[11],inactive
same,Potency,[12],50.9 µM (active)
same,Potency,[13],28.6 µM (active)
N=C1N=C(N)c2ccccc21,outcome,[1],inactive
same,outcome,[2],inactive
same,Potency,[3],inactive
same,Potency,[4],inactive
same,Potency,[5],inactive
same,Potency,[6],inactive
same,Potency,[7],inactive
same,Potency,[14],inactive
same,Potency,[8],17.2 µM (active)
same,Potency,[15],17.2 µM (active)
same,Potency,[9],17.2 µM (active)
same,Potency,[12],inactive
NC(=NCCCCCCN=C(N)/N=C(\N)Nc1ccc(Cl)cc1)/N=C(\N)Nc1ccc(Cl)cc1,outcome,[1],inactive
same,outcome,[2],inactive
same,Potency,[3],inactive
same,Potency,[4],inactive
same,Potency,[5],inactive
same,Potency,[7],inactive
same,Potency,[14],21.3 µM (active) [middle of 5 runs]
same,Potency,[15],15.3 µM (active) [middle of 5 runs]
same,Potency,[9],17.1 µM (active) [middle of 5 runs]
same,Potency,[12],inactive
CCCC(=O)OC[C@@H](OC(=O)CCC)[C@@H](OC(=O)CCC)[C@H](Cn1c2nc(=O)[nH]c(=O)c-2nc2cc(C)c(C)cc21)OC(=O)CCC,Potency,[16],inactive
same,Potency,[3],inactive
same,Potency,[4],inactive
same,Potency,[5],inactive
same,Potency,[6],8.91 µM [fluorescent] (active)
same,Potency,[7],inactive
same,Potency,[8],11.9 µM (active)
same,Potency,[15],13.3 µM (active)
same,Potency,[9],10.6 µM (active)
same,Potency,[10],inactive
same,Potency,[17],inactive
same,Potency,[11],5.31 µM (active)
same,Potency,[13],23.7 µM (active)
CN1CCC(Nc2ncc3ncnc(Nc4ccc(F)c(Cl)c4)c3n2)CC1,outcome,[1],inactive
same,outcome,[2],inactive
same,Potency,[3],inactive
same,Potency,[4],inactive
same,Potency,[6],inactive
same,Potency,[7],12.6 µM [fluorescent] (active)
same,Potency,[14],inactive
same,Potency,[8],13.3 µM (active)
same,Potency,[15],23.7 µM (active)
same,Potency,[9],21.1 µM (active)
same,Potency,[10],inactive
same,Potency,[11],inactive
CCCC1O[C@@H]2C[C@H]3[C@@H]4CCC5=CC(=O)C=C[C@]5(C)[C@H]4[C@@H](O)C[C@]3(C)[C@]2(C(=O)CO)O1 (stereo partly drawn),outcome,[1],inactive
same,outcome,[2],inactive
same,Potency,[3],inactive
same,Potency,[4],inactive
same,Potency,[5],inactive
same,Potency,[6],inactive
same,Potency,[7],inactive
same,Potency,[14],inactive
same,Potency,[8],inactive
same,Potency,[15],inactive and 48.6 µM (active)
same,Potency,[9],inactive and 68.7 µM (active) and 54.5 µM (active)
same,Potency,[10],inactive
same,Potency,[12],inactive
C1CCCC1,outcome,[1],inactive
same,outcome,[2],inactive
same,Potency,[3],inactive
same,Potency,[4],inactive
same,Potency,[5],inactive
same,Potency,[6],inactive
same,Potency,[7],inactive
same,Potency,[14],inactive
same,Potency,[8],inactive
same,Potency,[15],inactive
same,Potency,[9],inactive
same,Potency,[10],inactive
same,Potency,[12],inactive
C=CC(=O)OCC(CO)(COC(=O)C=C)COC(=O)C=C,outcome,[1],inactive
same,outcome,[2],inactive
same,Potency,[3],inactive
same,Potency,[4],inactive
same,Potency,[5],inactive
same,Potency,[6],inactive
same,Potency,[7],inactive
same,Potency,[14],6.19 µM (active) and 11 µM (active)
same,Potency,[8],1.73 µM (active) and 2.17 µM (active)
same,Potency,[15],1.22 µM (active) and 2.43 µM (active)
same,Potency,[9],1.37 µM (active) and 1.72 µM (active)
same,Potency,[10],6.94 µM (active) and 11 µM (active)
same,Potency,[17],3.9 µM (active) and 4.9 µM (active)
same,Potency,[11],inactive
same,Potency,[12],17.3 µM (active) and 27.3 µM (active)
same,Potency,[13],2.18 µM (active) and 3.86 µM (active)
CCCN(CCC)C(=O)C(CCC(=O)OCCCN1CCN(CCOC(=O)Cc2c(C)n(C(=O)c3ccc(Cl)cc3)c3ccc(OC)cc23)CC1)NC(=O)c1ccccc1 (stereo not drawn),outcome,[1],inactive
same,outcome,[2],inactive
same,Potency,[3],inactive
same,Potency,[4],inactive
same,Potency,[5],inactive
same,Potency,[6],inactive
same,Potency,[7],inactive
same,Potency,[14],inactive
same,Potency,[8],23.7 µM (active)
same,Potency,[15],26.6 µM (active)
same,Potency,[9],23.7 µM (active)
same,Potency,[10],inactive
same,Potency,[11],inactive
same,Potency,[12],inactive
COc1cccc2c1C(=O)c1c(O)c3c(c(O)c1C2=O)C[C@@](O)(C(=O)CO)C[C@@H]3O[C@H]1C[C@H](N)[C@H](O[C@@H]2CCCCO2)[C@H](C)O1,outcome,[1],inactive
same,outcome,[2],inactive
same,Potency,[5],inactive
same,Potency,[6],inactive
same,Potency,[7],inactive
same,Potency,[18],3.01 µM (active)
same,Potency,[14],21.3 µM (active)
same,Potency,[8],0.188 µM (active)
same,Potency,[15],0.237 µM (active)
same,Potency,[9],0.0298 µM (active)
same,Potency,[10],inactive
same,Potency,[17],8.49 µM (active)
same,Potency,[11],inactive
same,Potency,[13],4.22 µM (active)
Cc1cc(CCN2CCN(c3nsc4ccccc34)CC2)cc2c1NC(=O)CC2(C)C,outcome,[1],inactive
same,outcome,[2],inactive
same,Potency,[3],inactive
same,Potency,[4],inactive
same,Potency,[5],inactive
same,Potency,[7],inactive
same,Potency,[18],inactive
same,Potency,[14],49 µM (active)
same,Potency,[8],3.06 µM (active)
same,Potency,[15],5.45 µM (active)
same,Potency,[9],4.86 µM (active)
same,Potency,[10],13.8 µM (active)
same,Potency,[11],inactive
same,Potency,[12],48.6 µM (active)
same,Potency,[13],15.4 µM (active)
CCCCCCCCCCCCCC[P+](CCCC)(CCCC)CCCC (tested in a mixture with another compound),outcome,[1],inactive
same,outcome,[2],inactive
same,Potency,[3],inactive
same,Potency,[4],inactive
same,Potency,[5],inactive
same,Potency,[6],inactive
same,Potency,[7],inactive
same,Potency,[14],8.76 µM (active)
same,Potency,[8],0.388 µM (active)
same,Potency,[15],0.218 µM (active)
same,Potency,[9],0.218 µM (active)
same,Potency,[10],0.983 µM (active)
same,Potency,[17],1.75 µM (active)
same,Potency,[11],inactive
same,Potency,[12],5.48 µM (active)
NC(=O)N1C(=O)C(C(=O)c2cc(Cl)cs2)c2cc(F)c(Cl)cc21 (stereo not drawn),outcome,[1],inactive
same,outcome,[2],inactive
same,Potency,[3],inactive
same,Potency,[4],inactive
same,Potency,[5],inactive
same,Potency,[6],inactive
same,Potency,[7],inactive
same,Potency,[14],38.9 µM (active)
same,Potency,[9],61.1 µM (active)
same,Potency,[10],inactive
same,Potency,[11],inactive
CC(C)(C)C(=O)OCOC(=O)[C@@H]1N2C(=O)[C@@H](NC(=O)[C@H](N)c3ccccc3)[C@H]2SC1(C)C,"fluorescence, % of fluorescein",[1],-0.024% [at 18.6 µM] (inactive)
same,activity change,[2],0.023% [at 18.6 µM] (inactive)
same,"fluorescence, % of fluorescent control",[3],0.0827% [at 18.6 µM] (inactive)
same,"fluorescence, % of Rose Bengal",[4],-0.0322% [at 18.6 µM] (inactive)
same,"fluorescence, % of fluorescent control",[5],0.014% [at 18.6 µM] (inactive)
same,"fluorescence, % of fluorescein control",[6],-0.0041% [at 18.6 µM] (inactive)
same,"fluorescence, % of fluorescent control",[7],0.061% [at 18.6 µM] (inactive)
same,Potency,[14],inactive
same,Potency,[8],inactive
same,Potency,[15],inactive
same,Potency,[9],inactive
same,Potency,[12],inactive
